# Source: PubChem BioAssay (NCI)
# Several values for one entry are separate records, joined by “and”; a condition that tells them apart may be missing. Equal entries are not always repeated. Compounds without any hit were thinned out: in the full panel of roughly 83,000, 20% have a hit.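 Plates (96-well) were seeded with cells, treated with compound at one concentration, and incubated for 48 hours before percent growth was determined.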 Activity calls are given as the source filed them.
# Tested on: SNB-75 CNS
# Experiment: NCI-60 one-dose screen, 48 h (100 = growth as untreated, 0 = no growth, -100 = all killed)
# Conditions: 0.0025 µM
# Method: Growth inhibition of the SNB-75 human tumor cell line is measured as a screen for anti-cancer activity. Cells are grown in 96 well plates and exposed to the test compound for 48 hours. Compounds are tested at a single concentration, which is 10^-5 M for most compounds. The reported endpoint is percent growth (GI% or GIPRCNT), where numbers from 0 - 100% represent growth inhibition, and numbers from -100% - 0 represent cell death. For example, a value of 40 represents 60% growth inhibition. A value of 0 means no net growth occurred over the course of the experiment. A value of -40 indicates 40% of cells at the beginning of the experiment died by the end of the experiment. A value of -100 means all cells are dead at the end of the experiment.
# NCI-60 Human Tumor Cell Lines Screen was performed using the standard one-dose NCI protocol, which is described in more detail at https://dtp.cancer.gov/discovery_development/nci-60/default.htm.
# Compounds with GIPRCNT values below 10 were considered active. Activity score was based on GIPRCNT using the following formula: […]
# Score is 0 for GIPRCNT values of 100 or above, 50 for GIPRCNT values of 0, and 100 for GIPRCNT values of -100.
row,Structure (SMILES),growth
1,COc1cccc2c1C(=O)c1c(O)c3c(c(O)c1C2=O)C[C@@](O)(C(=O)CO)C[C@@H]3OC1CC(N)C(O)C(C)O1 (stereo not given in full),98% (inactive)

# Same assay, conditions: 1 µM
row,Structure (SMILES),growth
1,COc1cccc2c1C(=O)c1c(O)c3c(c(O)c1C2=O)C[C@@](O)(C(=O)CO)C[C@@H]3OC1CC(N)C(O)C(C)O1 (stereo not given in full),33% (inactive)

# Same assay, conditions: 2.5 µM
row,Structure (SMILES),growth
1,COc1cccc2c1C(=O)c1c(O)c3c(c(O)c1C2=O)C[C@@](O)(C(=O)CO)C[C@@H]3OC1CC(N)C(O)C(C)O1 (stereo not given in full),7.99% (active)

# Same assay, conditions: 10 µM
row,Structure (SMILES),growth
1,NC1=C(Cl)C(=O)c2ccccc2C1=O,-0.135% (active)
2,NC(=O)SCC(=O)NNc1ccccc1,92.5% (inactive)
3,O=C(/C=C/c1cccnc1)c1ccccc1,87.8% (inactive)
4,COc1ccc(CC(=O)c2ccc(O)cc2O)cc1,111% (inactive)
5,OCC1OC(n2cnc3c(=S)nc[nH]c32)C(O)C1O (stereo not given),110% (inactive) and 60.5% (inactive)
6,COc1cccc2c1C(=O)c1c(O)c3c(c(O)c1C2=O)C[C@@](O)(C(=O)CO)C[C@@H]3OC1CC(N)C(O)C(C)O1 (stereo not given in full),-61.7% (active)
7,COc1c(O)cc2oc3cc(O)c(CC=C(C)C)c(O)c3c(=O)c2c1CC=C(C)C,82.7% (inactive)
8,CCN1/C(=C/C=C/C=C/c2sc3ccccc3[n+]2CC)Sc2ccccc21,-45.6% (active)
9,Cc1cc(NS(=O)(=O)c2ccc(N=Nc3cc(N=Nc4ccc(S(=O)(=O)Nc5cc(C)nc(C)n5)cc4)c4c(NC(=O)C(Cl)Cl)cccc4c3OC(=O)C(Cl)Cl)cc2)nc(C)n1 (tested in a mixture with another compound),75.6% (inactive) and 61.7% (inactive)
10,CCN(CC)c1ccc(NC(C(=O)c2ccccc2)c2ccccc2)cc1 (stereo not given),81.7% (inactive)
11,O=C(/C=C/c1ccccn1)c1ccccc1,66.2% (inactive)
12,O=C(Nc1ccc(C(=O)O)c(O)c1)c1ccccc1,96.4% (inactive) and 96.3% (inactive)
13,Nc1nc(=S)c2ncn(C3OC(CO)C(O)C3O)c2[nH]1 (stereo not given),101% (inactive) and 27.5% (inactive)
14,CCCCCCCCCCCC[N+](C)(C)Cc1ccccc1,-12.7% (active)
15,NNc1c2ccccc2nc2ccccc12,55% (inactive)
16,Clc1ccc(/C=C/c2ccccn2)c(Cl)c1,61.2% (inactive)
17,CCCC1CCC(=C2C(=O)CCC2=O)O1 (stereo not given),81.8% (inactive) and -17.8% (active)
18,CC[N+](CC)=c1ccc2nc3c(cc(N)c4ccccc43)oc-2c1,-73.4% (active)

row,Structure (SMILES),growth
1,CCCCCCCCCCCCSC(=NC)NC,74.8% (inactive) and 82.3% (inactive)
2,COc1cccc2c1C(=O)c1c(O)c3c(c(O)c1C2=O)C[C@@](O)(C(C)=O)C[C@@H]3OC1CC(N)C(O)C(C)O1 (stereo not given in full),-82.7% (active)
3,O=C1C=C(O)c2ccccc2C1=O.[Ag],87.9% (inactive)
4,CS(=O)(=O)OC1CC(n2ccc(=O)[nH]c2=O)OC1COC(c1ccccc1)(c1ccccc1)c1ccccc1 (stereo not given),103% (inactive)
5,CCCCCCCCCCSC(=N)N,80.7% (inactive)
6,CCCCCCCCCCCCCCCCCCOCC(COP(=O)([O-])OCC[N+](C)(C)C)OC (stereo not given),84.4% (inactive)
7,Nc1c2ccccc2nc2ccccc12,33.1% (inactive) and 51.8% (inactive) and 89.3% (inactive)
8,COC(=O)C1C(O)C(C)C(O)C(C)C=C(C)C2=C3C(=C(C)C(=O)c4c(O)c(c(C)c(OC(C)=O)c43)NC(=O)C(C)=C/C=C\C(C)C(O)C(C)C1O)OCO2 (stereo not given),90% (inactive)
9,CO[C@H](C(=O)[C@@H](O)[C@@H](C)O)[C@@H]1Cc2cc3cc(OC4CC(OC5CC(O)C(O)C(C)O5)C(O)C(C)O4)c(C)c(O)c3c(O)c2C(=O)[C@H]1OC1CC(OC2CC(OC3CC(C)(O)C(O)C(C)O3)C(O)C(C)O2)C(O)C(C)O1 (stereo not given in full),-56.9% (active)
10,CC(C)(C)CC(C)(C)c1ccc(OCCO)cc1,101% (inactive)
11,O=[N+]([O-])C1=C(c2ccccc2)SC=C(c2ccccc2)S1,92.7% (inactive)
12,CC1=CC(C)=Nc2ccc(Cl)cc2N1,90.4% (inactive)
13,O=c1ccn(C2CC(O)C(COC(c3ccccc3)(c3ccccc3)c3ccccc3)O2)c(=O)[nH]1 (stereo not given),83.2% (inactive)
14,CSC1SCC2C(=O)N(C)C(C(C)C)C(=O)OCC(NC(=O)c3cnc4ccccc4n3)C(=O)NC(C)C(=O)N(C)C1C(=O)N(C)C(C(C)C)C(=O)OCC(NC(=O)c1cnc3ccccc3n1)C(=O)NC(C)C(=O)N2C (stereo not given),-80.2% (active)
15,COC1OCC(O)C(O)C1O (stereo not given),80.8% (inactive)
16,OCC(O)C(O)C(O)C(/C=N/Nc1ccccc1)=N/Nc1ccccc1 (stereo not given),66.3% (inactive)
17,OC(CN1CCCC2CCCCC21)c1cc2ccccc2c2ccccc12 (stereo not given),12.5% (inactive)
18,Clc1cc(Cl)c(Cl)nn1,107% (inactive)

# Same assay, conditions: 100 µM
row,Structure (SMILES),growth
1,O=c1ccn(C2CC(O)C(COC(c3ccccc3)(c3ccccc3)c3ccccc3)O2)c(=O)[nH]1 (stereo not given),57.8% (inactive)
